Results on 4 compounds are retold here after PubChem BioAssay.

Assay [1] concerns Plasmodium falciparum Sir2 (PF13_0152, Sir2A). As to the kind of experiment: pfSir2 binders on small-molecule microarrays, primary screen, biochemical, small-molecule microarray, 635 nm fluorescence (AID 1098).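 Note: score merges spot fluorescence intensity with its signal-to-noise ratio.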 The settings on record: small-molecule microarray binding, fluorescence 635 nm; higher = more signal.
Assay [2] is described as follows: small-molecule microarray binders of probe aDKK1, primary screen, biochemical, biotinylated probe, 635/667 nm fluorescence (AID 1099).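 Note: score merges 667nm spot fluorescence with signal to noise across triplicate slides.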 Particulars: higher = more signal.
The nature of assay [3]: small-molecule microarray binders of probe aCHRDL2, primary screen, biochemical, biotinylated probe, 635/667 nm fluorescence (AID 1100). The settings on record: higher = more signal.
Assay [4] is described as follows: splicing luciferase reporter signal modulators, primary screen, spliceosome inhibition project, cell-based, HEK293, splice +/- reporter (AID 1101).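 Note: HEK293 cells carrying a splicing-competent luciferase reporter gene; test concentration not given here.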 The settings on record: luminescence, 24 h, higher = more signal, called active from +8 up or from −8 down. (In a reporter assay the amount or activity of a reporter protein is the signal.)
Assay [5] has as its target Fibroblast growth factor 10 (Homo sapiens) (UniProt O15520). The experiment in a line: FGF10 binders on small-molecule microarrays, primary screen, biochemical, small-molecule microarray, 635 nm fluorescence (AID 1102). The settings on record: FGF10 binding, fluorescence 635 nm, higher = more signal.
Assay [6] relates to glycogen synthase kinase-3 (GSK3A per assay name; protocol says GSK3B). The experiment in a line: GSK3 binders on small-molecule microarrays, primary screen, biochemical, small-molecule microarray, 635 nm fluorescence, GSK3A (AID 1103). Note: the record names both GSK3A and GSK3B. The settings on record: small-molecule microarray binding, fluorescence 635 nm; higher = more signal.
For assay [7], the target named is Epidermal growth factor receptor (Homo sapiens) (UniProt P00533). The experiment in a line: EGFR binders on small-molecule microarrays, primary screen, biochemical, small-molecule microarray, 635 nm fluorescence (AID 1104).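 Note: score merges 667 nm emission intensity with spot signal to noise over triplicate slides.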 The settings on record: EGFR binding, higher = more signal.
Assay [8] addresses Follistatin-related protein 3 (Homo sapiens) (UniProt O95633). As to the kind of experiment: FSTL3 binders on small-molecule microarrays, primary screen, biochemical, small-molecule microarray, 635 nm fluorescence (AID 1105).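 Note: score merges emission near 667 nm and signal to noise per printed spot across three slides.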 The settings on record: FSTL3 binding, higher = more signal.
Assay [9] concerns the target Dickkopf-related protein 1 (Homo sapiens) (UniProt O94907). The experiment in a line: DKK1 binders on small-molecule microarrays, primary screen, biochemical, small-molecule microarray, 635 nm fluorescence scan (AID 1106).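 Note: score merges emission near 667 nm with signal to noise over three replicate slides.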 The settings on record: DKK1 binding, higher = more signal.
Assay [10] has as its system Inhibin beta A chain (activin A). The experiment in a line: INHBA (activin A) binders on microarrays, primary screen, biochemical, small-molecule microarray, 635 nm fluorescence scan (AID 1107).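 Note: mouse activin A protein probed at 4.33 µg/mL on printed slides; score merges bound-protein fluorescence near 667 nm with spot signal-to-noise.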 The settings on record: small-molecule microarray binding, higher = more signal.
Assay [11] deals with Human papillomavirus type 1a protein E7 (residues 44-93). The experiment in a line: HPV1a E7 fragment binders on microarrays, primary screen, biochemical, small-molecule microarray, residues 44-93, 635 nm fluorescence (AID 1108).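 Note: E7 fragment applied at 1 µg/mL in TBST for 1 h at 4 C; score combines spot fluorescence with its signal to noise ratio.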 The settings on record: small-molecule microarray binding, fluorescence 635 nm; higher = more signal.
Assay [12] is described as follows: modulators of HCV replicon luciferase signal, primary screen, HCV replication inhibitor project, Huh7 cells, luciferase reporter (AID 1109).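 Note: huh7 hepatoma cells harbouring a luciferase neomycin HCV replicon reporter; luciferase luminescence as measure of HCV replicon replication; test concentration not given here.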 Particulars: 48 h, higher = more signal. (In general: A replicon is a self-replicating genome or part of one, used to study replication in cells.)
Assay [13] deals with Left-right determination factor 2 (Homo sapiens) (UniProt O00292). The experiment in a line: LEFTY2 binders on small-molecule microarrays, primary screen, biochemical, small-molecule microarray, 635 nm fluorescence scan (AID 1110). Particulars: LEFTY2 binding, higher = more signal.
Assay [14] addresses Calmodulin-1 (Homo sapiens) (UniProt P0DP23). As to the kind of experiment: CALM1 binders on microarrays, EGTA buffer, profiling panel, biochemical, small-molecule microarray, Cy5-labelled CALM1 (AID 1111).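 Note: labelled calmodulin applied in Tris saline Tween buffer holding calcium plus EGTA and DTT.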 The settings on record: Cy5-CALM1 binding fluorescence, higher = more signal.
The target is the same in assay [15]. The experiment in a line: calcium-bound CALM1 binders on microarrays, profiling panel, artefact control for SMM control-protein annotation, biochemical, small-molecule microarray, Cy5-labelled CALM1, plus calcium (AID 1112).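 Note: score merges spot fluorescence with signal to noise from triplicate slides.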 The settings on record: Cy5-CALM1 binding fluorescence, higher = more signal.
Assay [16] can be described thus: small-molecule microarray binders of probe aWnt5a, primary screen, biochemical, biotinylated probe, 635/667 nm fluorescence (AID 1113).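 Note: score merges 667 nm fluorescence intensity with signal-to-noise per printed feature.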 The settings on record: higher = more signal.
A short description of assay [17]: small-molecule microarray binders of probe aShh, primary screen, biochemical, biotinylated probe, 635/667 nm fluorescence (AID 1114).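 Note: probe is biotin-labelled aShh protein from a stem cell growth factor screen; measures binding of labelled protein to compounds printed on the slide; score merges feature fluorescence at 667 nm with signal-to-noise.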 The settings on record: higher = more signal.
Assay [18] in a line: small-molecule microarray binders of probe aNog, primary screen, biochemical, biotinylated probe, 635/667 nm fluorescence (AID 1115).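 Note: probe is biotinylated aNog protein used at 0.15 µg/mL for 1 h at 4 C; z-score combines 667 nm fluorescence of each spot with its signal to noise.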 Particulars: higher = more signal.
Assay [19] addresses Torsin-1A-interacting protein 1 (Homo sapiens) (UniProt Q5JTV8). As to the kind of experiment: LAP1 binders from COS7 cell lysate, primary screen, small-molecule microarray, 635/667 nm fluorescence (AID 1116). The settings on record: COS7-hLAP1 lysate binding, 635 nm fluorescence, higher = more signal.
The target in assay [20] is Alpha-bungarotoxin (Bungarus multicinctus) (UniProt P60615). The experiment in a line: alpha-bungarotoxin binders on microarray, profiling panel, artefact control for SMM control protein annotation, biochemical, small-molecule microarray, Alexa647 label, 635/667 nm fluorescence (AID 1117). Particulars: alpha-BTX-A647 binding fluorescence, higher = more signal.

SMILES strings stand for the structures. Values joined by “and” are separate entries in the source; they are usually repeats but may differ in a detail not shown here. Equal values may be shown once. Active and inactive are the calls of the source.

Sequence of Left-right determination factor 2 (Homo sapiens) (O00292 whole entry, looked up): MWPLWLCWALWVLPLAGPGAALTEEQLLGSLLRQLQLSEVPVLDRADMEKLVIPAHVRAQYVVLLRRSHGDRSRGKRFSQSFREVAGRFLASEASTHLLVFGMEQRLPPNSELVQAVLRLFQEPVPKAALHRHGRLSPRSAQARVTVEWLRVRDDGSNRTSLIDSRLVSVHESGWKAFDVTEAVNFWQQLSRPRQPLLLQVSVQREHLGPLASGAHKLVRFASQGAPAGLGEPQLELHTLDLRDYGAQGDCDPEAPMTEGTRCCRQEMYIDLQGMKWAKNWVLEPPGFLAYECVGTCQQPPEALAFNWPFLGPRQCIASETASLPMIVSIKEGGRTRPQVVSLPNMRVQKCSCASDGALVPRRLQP
Sequence of Torsin-1A-interacting protein 1 (Homo sapiens) (Q5JTV8 whole entry, looked up): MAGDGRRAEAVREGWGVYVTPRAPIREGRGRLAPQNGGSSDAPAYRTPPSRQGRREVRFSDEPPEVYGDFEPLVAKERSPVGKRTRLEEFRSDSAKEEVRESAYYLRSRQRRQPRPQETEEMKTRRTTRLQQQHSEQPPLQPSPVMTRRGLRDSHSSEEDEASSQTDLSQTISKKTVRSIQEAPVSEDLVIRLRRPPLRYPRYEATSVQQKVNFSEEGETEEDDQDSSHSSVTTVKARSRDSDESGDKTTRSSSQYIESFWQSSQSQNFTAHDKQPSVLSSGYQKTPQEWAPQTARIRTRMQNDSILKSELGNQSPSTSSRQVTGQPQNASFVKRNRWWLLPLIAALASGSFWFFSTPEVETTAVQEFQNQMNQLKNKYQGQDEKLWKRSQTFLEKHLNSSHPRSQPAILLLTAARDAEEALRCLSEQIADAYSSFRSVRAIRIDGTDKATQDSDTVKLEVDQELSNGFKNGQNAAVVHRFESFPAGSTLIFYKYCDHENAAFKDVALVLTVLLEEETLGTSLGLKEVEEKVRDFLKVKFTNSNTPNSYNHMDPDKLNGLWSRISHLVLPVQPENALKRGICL
Sequence of Follistatin-related protein 3 (Homo sapiens) (O95633 whole entry, looked up): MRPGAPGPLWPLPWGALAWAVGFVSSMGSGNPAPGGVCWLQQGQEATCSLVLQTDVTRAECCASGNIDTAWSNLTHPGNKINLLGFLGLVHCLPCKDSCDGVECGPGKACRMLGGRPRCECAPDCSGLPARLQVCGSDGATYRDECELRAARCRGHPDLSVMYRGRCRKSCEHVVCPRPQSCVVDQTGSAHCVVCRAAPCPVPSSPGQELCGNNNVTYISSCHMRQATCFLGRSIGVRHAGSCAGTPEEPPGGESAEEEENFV
Sequence of Epidermal growth factor receptor (Homo sapiens) (P00533 whole entry, looked up): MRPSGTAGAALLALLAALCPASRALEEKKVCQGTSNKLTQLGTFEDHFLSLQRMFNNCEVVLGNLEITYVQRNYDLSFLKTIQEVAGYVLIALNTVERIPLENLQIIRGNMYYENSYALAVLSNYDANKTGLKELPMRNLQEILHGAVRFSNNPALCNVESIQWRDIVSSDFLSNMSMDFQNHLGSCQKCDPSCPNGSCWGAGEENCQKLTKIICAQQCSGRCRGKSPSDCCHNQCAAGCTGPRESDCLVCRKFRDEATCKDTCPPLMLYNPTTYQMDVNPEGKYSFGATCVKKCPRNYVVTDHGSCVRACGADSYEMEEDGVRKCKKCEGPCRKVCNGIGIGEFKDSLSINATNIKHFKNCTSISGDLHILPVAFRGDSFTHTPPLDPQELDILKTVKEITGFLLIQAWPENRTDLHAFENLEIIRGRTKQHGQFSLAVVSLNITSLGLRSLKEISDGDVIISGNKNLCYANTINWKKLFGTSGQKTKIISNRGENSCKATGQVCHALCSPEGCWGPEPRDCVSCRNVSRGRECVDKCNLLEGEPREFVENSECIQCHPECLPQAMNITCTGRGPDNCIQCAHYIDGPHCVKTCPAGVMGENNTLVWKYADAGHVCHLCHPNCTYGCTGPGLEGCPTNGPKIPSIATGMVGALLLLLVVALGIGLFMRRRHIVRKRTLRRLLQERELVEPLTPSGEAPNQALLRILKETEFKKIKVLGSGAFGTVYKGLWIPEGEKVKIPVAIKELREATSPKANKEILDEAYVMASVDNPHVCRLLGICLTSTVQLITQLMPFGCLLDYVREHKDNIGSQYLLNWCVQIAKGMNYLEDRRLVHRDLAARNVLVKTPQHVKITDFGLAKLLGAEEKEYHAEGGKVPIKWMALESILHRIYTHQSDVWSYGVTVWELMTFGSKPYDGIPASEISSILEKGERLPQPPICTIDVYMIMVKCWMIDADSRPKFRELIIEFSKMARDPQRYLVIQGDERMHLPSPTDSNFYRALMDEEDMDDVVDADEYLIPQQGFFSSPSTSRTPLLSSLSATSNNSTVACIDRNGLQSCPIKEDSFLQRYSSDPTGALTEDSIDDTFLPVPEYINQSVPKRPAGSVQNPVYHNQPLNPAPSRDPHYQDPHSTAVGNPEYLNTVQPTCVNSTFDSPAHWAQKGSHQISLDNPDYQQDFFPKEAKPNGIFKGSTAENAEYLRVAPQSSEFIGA
Sequence of Fibroblast growth factor 10 (Homo sapiens) (O15520 whole entry, looked up): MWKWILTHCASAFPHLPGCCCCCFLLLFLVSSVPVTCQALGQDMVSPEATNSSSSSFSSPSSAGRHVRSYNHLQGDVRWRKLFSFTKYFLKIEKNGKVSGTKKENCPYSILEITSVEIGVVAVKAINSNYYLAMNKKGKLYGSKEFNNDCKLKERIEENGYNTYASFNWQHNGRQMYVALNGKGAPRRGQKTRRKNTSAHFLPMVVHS
Sequence of Alpha-bungarotoxin (Bungarus multicinctus) (P60615 whole entry, looked up): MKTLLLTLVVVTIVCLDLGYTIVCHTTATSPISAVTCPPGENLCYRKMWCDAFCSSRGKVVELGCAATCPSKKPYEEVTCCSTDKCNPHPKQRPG
Sequence of Dickkopf-related protein 1 (Homo sapiens) (O94907 whole entry, looked up): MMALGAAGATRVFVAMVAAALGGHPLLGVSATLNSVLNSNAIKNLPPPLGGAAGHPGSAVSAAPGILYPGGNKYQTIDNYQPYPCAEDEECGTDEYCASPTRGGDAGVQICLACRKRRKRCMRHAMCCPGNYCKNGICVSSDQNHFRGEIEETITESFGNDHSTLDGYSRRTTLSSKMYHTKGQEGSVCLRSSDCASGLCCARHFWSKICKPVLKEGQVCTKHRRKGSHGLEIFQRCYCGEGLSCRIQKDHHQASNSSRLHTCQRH

Regarding `C=CCN(Cc1ccccc1)C(=O)C1N(C(C)(C)CO)C(=O)C2C(C(=O)O)C3C=CC21O3` (stereo not given), the composite z-score in [1] was 0.107 and 0.29; in assay [2], -0.135 and -0.486; in assay [3], 0.708 and 0.849; in [5], -1.46 and -2; in assay [6] it was -0.767 and -1.51; in assay [7], -2.64 and -1.86. Moreover, the composite z-score in assay [8] is -1.45 and -1.73; in assay [9], -2.3 and -1.58; in [10] it was -4.6 and -2.88; in assay [11], -1.71 and -2.2; in assay [13], -2.75 and -1.49; in assay [14] it was -0.23 and -0.697. In addition, the composite z-score was 1.19 and 0.132 in assay [15]; -0.202 and -0.224 in assay [16]; -0.138 and -0.206 in assay [17]; 0.196 and -0.47 in assay [18]; 0.148 and -1.17 in [19]; -2.89 and -1.25 in assay [20]. The z-score in assay [4] is 0.0525 (inactive) and 0.382 (inactive); in [12] it was -1.39 and 0.81.
On to `C=CCN(C(=O)C1N(C(C)(C)CO)C(=O)C2C(C(=O)O)C3C=CC21O3)C(C)(C)C` (stereo not given), for which the composite z-score in [1] was -0.0242 and 0.712; in assay [2], 0.338 and 0.0018; in assay [3] it was 1.06 and 1.01; in [5], -0.95 and -1.33; in assay [6], -1.24 and -1.03; in assay [7] it was -2.18 and -1.68. The composite z-score in [8] is -2.45 and -2.42; in [9], -2.28 and -3.04; in [10], -3 and -3.14; in assay [11], -0.898 and 0.0796; in [13], -3.78 and -1.84; in [14] it was -0.742 and -0.353. Moreover, the composite z-score in [15] is 0.271 and 0.369; in [16] it was -0.286 and -0.148; in assay [17], -0.138; in assay [18], -0.183 and -0.0144; in assay [19], -1.69 and 3.03; in [20], -2.08 and 1.04. In addition, the z-score was 0.153 (inactive) and -0.231 (inactive) in assay [4]; -0.276 and -0.577 in assay [12].
Take `CC(CO)N1C(=O)[C@@H]2C3C(=O)OCCC=C[C@H]3OC23C=CCN(CCN2CCOCC2)C(=O)[C@@H]13` (stereo not given in full): the composite z-score in [1] is 0.53 and 0.55; in assay [2] it was -0.278 and 0.0598; in assay [3], -0.389 and 0.466; in [5], -0.131 and -0.0694; in [6], -0.496 and 0.65; in [7], -0.51 and -0.235. The composite z-score in [8] was -0.0214 and -0.166; in assay [9] it was 0.0325 and -0.442; in assay [10], 0.621 and 1.59; in assay [11] it was -1.05 and 0.497; in [13], -0.346 and 0.398; in assay [14], -0.0612 and -0.561. In addition, the composite z-score in assay [15] was -0.75 and -1.03; in assay [16], -0.0981 and -0.13; in assay [17], 0.0278 and 0.214; in assay [18], 0.199 and -0.0161; in assay [19] it was -0.71 and 1.48; in assay [20] it was -0.106 and -0.0808. Also, the z-score is 0.388 (inactive) and -0.153 (inactive) in [4]; -0.38 and -0.851 in assay [12].
For the compound `CCOC(=O)NN=C1C[C@@H](O)[C@@H](O)[C@@H]2[C@@H]3C(=O)N(Cc4ccc5c(c4)OCO5)C(=O)[C@@H]3CC[C@@H]12`, the composite z-score in assay [1] was 0.0867; in [2] it was -0.0464; in [3] it was -0.331; in [5], 0.0364; in assay [6] it was 0.424; in assay [7] it was 0.231. The composite z-score in assay [8] is -0.406; in assay [9], 0.0071; in assay [10], -0.134; in assay [11], 0.431; in assay [13], -0.0145; in [14], 0.257. In addition, the composite z-score in assay [15] was -0.727; in assay [16] it was -0.006; in [17], -0.0011; in [18] it was -0.252; in assay [19], 0.629; in [20], 0.619. Further, the z-score was 0.0278 (inactive) in assay [4] and -0.398 in assay [12].
